# Reference: ChEMBL document CHEMBL3988442, “University of Dundee, Small-Polar-MMV Screening Library” (2021)
# Out of some 53,000 compounds screened, about 900 (1.7%) showed an effect of 50% or more. Only a selection was taken, and strong results are over-represented in it overall.
# Test system: Mycobacterium tuberculosis
# Assay: Cornell - Phenotypic assay to identify agents that inhibit growth of Mycobacterium tuberculosis
# Type: functional
# Set-up: scale not given: direction of the effect not stated beside the values
# Conditions: 10 mM as filed; unlikely as a test dose
row,Structure (SMILES),Percent Effect [%]
1,c1ccc(-c2nc(CNCCn3cccn3)cs2)cc1,46.8
2,COc1ccc2c(c1)CN(c1nc(C)cc(C)n1)CC2,63.12
3,O=C(O)c1ccc(S(=O)(=O)Nc2cnn(CC(F)(F)F)c2)cc1,41.5
4,CO[C@@H]1CCN(Cc2ccccn2)[C@@H]2CN(Cc3ccco3)C[C@@H]21.O=C(O)C(F)(F)F.O=C(O)C(F)(F)F.O=C(O)C(F)(F)F,-14.11
5,CCCN(CC(=O)NC)C(=O)c1ccc(-c2nc(C)cs2)cc1,8.736
6,Cc1occc1C(=O)Nc1ccnc(OC2CCOC2)c1 (stereo not drawn),6.262
7,Cc1nc(NCc2ccccc2)cc(C(C)Cn2nc(C)c(C)c2C)n1 (stereo not drawn),27.52
8,Cc1nn(CC(C)C)c(N(C)C)c1CNCc1cc2ccccc2[nH]1,72.88
9,CCc1nnc2n1CCN(C(=O)CN(C)C1CC1)C2,-12.51
10,Cc1cncc(C2CCN(Cc3ccncc3)CC2)n1,18.56
11,O=C(c1cc(-n2cccn2)ccn1)N(CC1CCC1)CC(F)(F)F,16.8
12,CSc1nc(O)c(Cc2ccccc2)c(=O)n1-c1ccccc1,18.81
13,Cc1cccc(NS(=O)(=O)c2ccc(C#N)nc2)c1C#N,105.8
14,CC(C)CN1C(=O)C2(CCN(Cc3nccs3)C2)c2ccccc21.O=C(O)C(F)(F)F (stereo not drawn),25.63
15,CNC(=O)c1cc(C)nc(C2(C)CCCN2c2cc(C)ncn2)n1 (stereo not drawn),-3.041
16,CCC(=O)N1CCC(c2ncc3c(n2)CCNC3)CC1,-31.27
17,Cn1ncc2c1CN(Cc1ccc(F)cc1)CC2COCC1CC1.O=C(O)C(F)(F)F.O=C(O)C(F)(F)F (stereo not drawn),-21.09
18,CC(=O)c1ccc(-n2c(C)cn(CCC(=O)NC(N)=O)c2=O)cc1,30.44
19,NC(=O)c1ccc(C(=O)N(Cc2ccc(O)cc2)CC2CC2)cc1,-5.401
20,Br.O=C(O)c1csc(NCCc2ccccc2)n1,71.03
21,CC(=O)N1CCN(C(C)c2ccc(Br)cc2)CC1 (stereo not drawn),29.59
22,CO[C@H]1CN(c2ccccc2)S(=O)(=O)[C@@]12CCN(Cc1ccccc1)C2,6.335
23,CC(C)COCCC(=O)Nc1ccc2oc(=O)n(CCN(C)C)c2c1,-58.21
24,Cc1cnc(C(=O)N2CCN(c3ncc4c(n3)CCOC4)CC2)cn1,56.71
25,O=C(CCc1cc2n(n1)CCCNC2)NCCS(=O)(=O)N1CCCC1,-51.2
26,Cc1nn(C)c(Cl)c1C1CCCN1Cc1noc(C2CC2)n1 (stereo not drawn),-6.241
27,Cc1nn(C)cc1S(=O)(=O)N[C@@H]1CC[C@@H](n2ccnc2C)[C@@H]1O,-21.64
28,Cc1ccc(CN(CC(=O)NCC2CCOC2)c2ccc(F)cc2)o1 (stereo not drawn),104.7
